# Test results: PubChem BioAssay AID1481 (The Scripps Research Institute Molecular Screening Center, 2009)
# Out of some 220,000 compounds screened, about 920 (0.42%) were called active. No stated cut-off is given here; in the data, active means inhibition above about 15%; inactive means the rest. Many of the other results were omitted from the sample, so actives are more common in it than they were.
# Target: Transitional endoplasmic reticulum ATPase (Homo sapiens) (UniProt P55072)
# Assay: inhibitors of human p97 ATPase, primary screen, biochemical (AID 1481);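 further: 0% = DMSO vehicle and 100% = wells lacking enzyme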
# Conditions: recombinant p97 ATPase, Kinase-Glo ATP luminescence, 3 h; at 8 µM; active compounds read high
# Sequence of Transitional endoplasmic reticulum ATPase (Homo sapiens) (P55072 whole entry, looked up): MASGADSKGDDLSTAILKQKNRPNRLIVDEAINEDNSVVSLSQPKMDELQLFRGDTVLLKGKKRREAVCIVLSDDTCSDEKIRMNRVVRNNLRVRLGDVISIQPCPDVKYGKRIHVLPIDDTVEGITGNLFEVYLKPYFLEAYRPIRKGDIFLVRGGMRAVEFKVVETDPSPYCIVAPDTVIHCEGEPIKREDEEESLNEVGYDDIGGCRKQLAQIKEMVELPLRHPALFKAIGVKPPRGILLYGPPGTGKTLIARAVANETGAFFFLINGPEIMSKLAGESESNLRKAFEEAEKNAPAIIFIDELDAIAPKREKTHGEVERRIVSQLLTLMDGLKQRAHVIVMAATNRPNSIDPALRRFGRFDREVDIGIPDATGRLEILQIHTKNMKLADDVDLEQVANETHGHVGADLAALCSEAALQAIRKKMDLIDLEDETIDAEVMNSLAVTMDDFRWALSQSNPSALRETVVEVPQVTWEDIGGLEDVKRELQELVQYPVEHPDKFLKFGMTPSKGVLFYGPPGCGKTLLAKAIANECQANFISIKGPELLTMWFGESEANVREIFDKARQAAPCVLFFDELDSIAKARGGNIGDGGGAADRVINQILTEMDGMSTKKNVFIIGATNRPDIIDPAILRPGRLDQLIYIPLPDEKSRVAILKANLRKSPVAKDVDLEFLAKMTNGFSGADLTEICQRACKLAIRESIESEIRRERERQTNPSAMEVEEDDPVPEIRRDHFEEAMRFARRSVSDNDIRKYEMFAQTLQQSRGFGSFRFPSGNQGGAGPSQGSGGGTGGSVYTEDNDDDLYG
row,SMILES,inhibition
1,N=c1ccccn1Cc1ccccc1,10.5% (inactive)
2,CC(=O)Nc1ccccc1C(=O)OCC(=O)c1cccc2ccccc12,-0.08% (inactive)
3,O=c1[nH]c(CN2CC=C(c3ccccc3)CC2)nc2scc(-c3cccs3)c12,15.1% (active)
4,CNC(=O)Nc1ccc(C(O)(C(=O)OC)C(F)(F)F)cc1 (stereo not given),-1.08% (inactive)
5,O=c1c2ccccc2nc(-c2ccccc2)n1-c1ccccn1,3.57% (inactive)
